Assay outcomes as filed in PubChem BioAssay.
An excerpt weighted towards active compounds, which were near 21% of everything screened.
VP16 counter – counter-screen for ROR gamma inhibitors: Gal4-VP16 reporter; Drosophila S2 Gal4-VP16 UAS-luciferase, luminescence, 20 h; Potency, µM (series often up to 53.6 µM), for the others: at the top dose activity, negative = inhibition, actives largely listed as inhibitors; 310,000 tested, 3.5% active;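 note: Gal4-VP16 expression switched on by copper sulfate through the metallothionein promoter; potency is the fitted concentration of half-maximal effect; nearly all actives have a fitted effect of over 50% in size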
ELG1 DNA repair – blocks ELG1-dependent DNA repair in HEK293T cells; HEK293T ELG1-luciferase reporter, luminescence, 16 h; DNA damage induced by 5-fluorouridine; Potency, µM (top dose mostly 46.1 µM), for the others: at the top dose activity change, negative = inhibition, usual class: inhibitors; 330,000 tested, 2.3% active; note: potency is the fitted concentration of half-maximal effect; nearly all actives have a fitted effect of over 55% in size
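Overnight (16 hr) co-exposure of 2,000 cells/well to 5-fluorouridine and compound at 37 °C preceded detection. Luciferase was quantified via ONE-Glo luminescence; loss of signal denotes inhibition.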
RORg inh – blocks mouse ROR gamma transcriptional activity; P51450; Drosophila S2 Gal4-RORgamma UAS-luciferase reporter, 20 h; Potency, µM (series often up to 53.6 µM), for inactives: at the top dose activity change, negative = inhibition, usual class: inhibitors; 310,000 tested, 5.4% active; AID 2551; note: potency is the fitted concentration of half-maximal effect; nearly all actives have a fitted effect of over 60% in size
Target sequence (P51450 whole entry, looked up, the tested form may be a part): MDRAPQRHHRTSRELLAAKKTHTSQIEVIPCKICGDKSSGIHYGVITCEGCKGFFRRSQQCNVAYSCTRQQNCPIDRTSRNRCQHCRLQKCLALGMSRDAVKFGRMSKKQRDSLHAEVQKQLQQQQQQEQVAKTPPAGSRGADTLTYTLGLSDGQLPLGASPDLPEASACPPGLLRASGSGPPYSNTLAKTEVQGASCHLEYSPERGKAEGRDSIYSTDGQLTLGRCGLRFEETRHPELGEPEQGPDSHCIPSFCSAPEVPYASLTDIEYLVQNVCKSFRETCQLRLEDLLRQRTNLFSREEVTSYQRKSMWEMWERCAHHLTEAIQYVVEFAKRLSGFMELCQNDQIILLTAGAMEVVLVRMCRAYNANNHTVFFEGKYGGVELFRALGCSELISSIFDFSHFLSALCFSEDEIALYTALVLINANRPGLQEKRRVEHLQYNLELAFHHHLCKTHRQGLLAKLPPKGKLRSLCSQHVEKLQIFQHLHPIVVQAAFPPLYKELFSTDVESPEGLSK
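Using a luciferase readout, inhibitors were identified by reduced reporter activity in Drosophila cells coexpressing a copper-inducible Gal4–ROR gamma fusion and UAS-driven Photinus luciferase, incubated 20 hr after 700 uM copper sulfate.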
DT40 TDP1 CPT – DT40-hTDP1 cell growth loss with CPT; AID 686979; 420,000 tested, 12% active; chicken DT40 Tdp1-/-;hTDP1 cells + 20 nM CPT, ATP luminescence, 48 h; Potency, µM (highest dose often 46.2 µM), without a hit: at the top dose activity change, negative = growth inhibition, most hits filed as inhibitors; note: potency is the fitted concentration of half-maximal effect; nearly all actives have a fitted effect of over 55% in size
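Chicken DT40 Tdp1-/- cells stably complemented with human TDP1 were seeded at 400 cells/well in medium containing 20 nM camptothecin, exposed to pin-transferred compounds, and grown at 37 °C for at least 48 hr. Viability was read as ATP luminescence.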
TDP1 cell noCPT – qHTS for Inhibitors of human tyrosyl-DNA phosphodiesterase 1 (TDP1): qHTS in cells in absence of CPT; DT40 Tdp1-/- hTDP1 cells, no CPT, ATP luminescence, 48 h; Potency, µM (highest dose often 46.2 µM), without a hit: top-dose activity change, negative = growth inhibition, most hits filed as inhibitors; 420,000 tested, 15% active; AID 686978, 2013; note: potency is the fitted concentration of half-maximal effect; nearly all actives have a fitted effect of over 55% in size
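Seeded 400 DT40-hTDP1 cells/well (vehicle DMSO, no 20 nM CPT); pinned compounds; ≥48 hr at 37 °C; CellTiter-Glo luminescence as viability measure.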
IL1B secr inh – inflammasome signaling inhibition, IL-1 beta readout. THP-1 LPS/ATP IL-1B secretion, AlphaLISA, 16 h; hits give low values. activity change, % at 57.5 µM. 360,000 tested, 4.7% active; in the data active = activity change below about -50%; inconclusive = mostly about -30% to -49%
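THP-1 cells pretreated 1 hr with compounds (up to 57.5 uM final), then stimulated with LPS (250 ng/mL final) plus ATP (1.25 mM final); secreted IL-1B measured by AlphaLISA after 16 hr, decreased signal indicating inhibition.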
Numbers without * were called inactive; i = inactive; ? = inconclusive; . = not tested or not shown; [ ] = remark or other dose. Unless noted, calls come from the whole dose curve; as a rule, active = well fitted curve in the direction sought with a large enough effect; inconclusive = small, poorly fitted or top-dose-only effect, or another doubt; inactive = no such curve, though single readings can be large; an effect the other way counts as inactive or inconclusive. % is set by controls: 0 for no effect and ±100 for the full control effect.

SMILES | VP16 counter | ELG1 DNA repair | RORg inh | DT40 TDP1 CPT | TDP1 cell noCPT | IL1B secr inh
CCn1c(/C=C/c2cc(Br)ccc2O)nc2ccccc2c1=O | -9.5% | ? | ? | ? | ? | -57.6*
CCCCCn1c(=S)[nH]c2cc(C(=O)N3CCCC3)ccc2c1=O | 14.0% | ? | 3.16µM* | 2.1% | -10.4% | 27.9
CCOC(=O)c1c(-c2ccccc2)csc1NC(=S)N(CC)CC | ? | ? | ? | -8.7% | ? | 105.0
CCCC(=O)Nc1ccc(S(=O)(=O)N2CCc3ccccc32)cc1 | . | . | . | ? | ? | 16.2
COc1ccc(N(CC(=O)N2CCN(c3ccccc3)CC2)S(=O)(=O)c2ccccc2)cc1 | . | . | . | 16.4µM* | 18.4µM* | -6.1
Cc1cccc(CN2CCC(C(N)=O)CC2)c1 | -1.0% | 2.8% | -16.4% | 1.6% | 8.2% | 9.6
O=C(Nc1ccc(C(O)c2ccccc2)cc1)[C@H]1C[C@H](O)[C@@H](CO)O1 (stereo not given in full) | . | . | . | -2.1% | -2.0% | 0.0
Nc1nc2c([nH]c(=S)n2C2OC(CO)C(O)C2O)c(=O)[nH]1 (stereo not given) | 4.9% | . | -7.9% | -2.7% | 3.0% | .
O=Cc1ccc(C(=O)OCC(=O)NCCC2=CCCCC2)cc1 | . | 11.8% | . | 9.4% | 1.9% | -1.4
CCC(=O)Nc1ccccc1Oc1ccccc1 | 12.2% | -1.1% | 21.6% | -3.4% | ? | 49.9
Brc1ccc(CNCc2cccs2)cc1 | 2.5% | 1.3% | 3.8% | -6.0% | -21.8% | -10.4
CCN(C(=O)C1CCN(S(=O)(=O)c2c(C)noc2/C=C/c2ccc(C)cc2)CC1)c1cccc(C)c1 | . | . | . | 1.0% | ? | .
COc1cccc(CCc2nnc(CCC(=O)NC(C)Cc3cccs3)o2)c1 (stereo not given) | 0.1% | 26.8% | 5.2% | -28.5% | -18.4% | 0.1
CC1=C(C(=O)Nc2ccc(Cl)cc2)C(c2cccs2)n2nc(SCc3cccc(Cl)c3)nc2N1 (stereo not given) | . | . | . | -3.0% | -21.4% | .
Cc1ccc(CNC(=O)Nc2cn(CC(C)C)c(=O)c3ccccc23)cc1 | . | . | . | -19.8% | ? | .
O=C(Nc1ccccc1)NC1CCCCCCC1 | . | . | . | ? | 29.1µM* | ?
CN(c1ccccc1)S(=O)(=O)c1cc(C(=O)c2nccn2C)ccc1Cl | -2.1% | ? | -23.8%[10 µM] | ? | 16.4µM* | -22.0
COc1ccc(-c2cc(C(F)F)n3ncc(C(=O)NCCCN4CCCC4=O)c3n2)cc1 | -4.4% | 6.51µM* | 23.1% | ? | 16.4µM* | -25.0
COC(=O)N1C(=O)[C@@](c2ccccc2)(C(C)C)N1C(=O)OC | 0.9% | -17.2% | 10µM* | 16.4µM* | ? | ?
CC1CCCCN1C(=O)CSc1nc(C2CC2)nc2c1cnn2-c1ccccc1 (stereo not given) | 7.5% | ? | 0.7% | ? | ? | -90.7*
COC(=O)c1c(NC(=O)c2ccccc2)sc2c1CC(C)(C)NC2(C)C | 15.5% | 6.1% | 4.0% | -24.0% | -0.9% | -3.4
O=S(=O)(Nc1ccc(N=Nc2ccc(O)c3ccccc23)cc1)c1ccccc1 | ? | -28.7% | 6.0% | ? | ? | -59.5*
O=C1CCCC/C=C\C[C@H](CC(=O)N(CCO)Cc2ccccc2)C(=O)NCCO1 | . | 9.3% | . | -22.1% | -2.9% | 9.1
O=C(C[n+]1ccc(C(=O)c2ccccc2)cc1)Nc1ccc(C(F)(F)F)cc1 | -1.4% | -12.0% | 26.7% | 23.1µM* | 16.4µM* | -60.0*
O=S(=O)(NC1c2cccc3cccc(c23)C1Sc1ncccn1)c1ccc(Cl)cc1 (stereo not given) | -9.4% | -10.4% | -21.0%[10 µM] | ? | ? | 8.4
SMILES | VP16 counter | ELG1 DNA repair | RORg inh | DT40 TDP1 CPT | TDP1 cell noCPT | IL1B secr inh
Cc1ccccc1CN1CCN(CC(=O)NC(C)c2ccccc2)CC1 (stereo not given) | -2.7% | -6.9% | 3.3% | -14.0% | -17.9% | 2.2
CCSc1nnc(NC(=O)CSc2nccn2-c2cccc(C)c2C)s1 | ? | ? | 10µM* | ? | ? | 37.9
CCC(C)NC(=S)Nc1ccc(F)cc1 (stereo not given) | ? | ? | 10µM* | -22.8% | -22.1% | 0.0
CCN(CC)S(=O)(=O)c1ccc2c(c1)nc(CCC(=O)O)n2CC | 5.6% | 7.5% | 0.8% | 0.9% | 4.6% | 22.9
CC1=NN(C(=O)COc2cc(C)ccc2C(C)C)C(O)(c2ccccc2)C1 (stereo not given) | 17.8µM* | 20.6µM* | 11.2µM* | 5.8µM* | 25.9µM* | -22.5
COCCn1c(=NC(=O)c2ccc3c(c2)OCCO3)sc2cc(C(=O)OC)ccc21 | . | . | . | 1.2% | -23.2% | .
O=C(NC1CCCCCC1)c1ccc(Cl)c(S(=O)(=O)N2CCOCC2)c1 | 1.9% | ? | 43.3% | ? | 29.1µM* | -9.1
CCc1nc2ccccc2c(C(=O)OCCN2C(=O)c3ccccc3C2=O)c1C | -1.7% | -24.8% | 21.1% | ? | ? | 18.5
O=C(NCCCN1CCCC1=O)c1cc(-c2ccc(F)cc2)nc2ccccc12 | . | 18.3µM* | . | ? | 25.9µM* | 5.3
CCc1ccc(N(CC(=O)N2CCCCCC2)S(C)(=O)=O)cc1 | . | -2.4% | . | 16.8% | -14.4% | -10.5
CCOc1ccccc1C1c2cc3c(cc2OC(C)(N2CCCC2)C1C)OCO3 (stereo not given) | . | . | . | 26.8% | -11.9% | 9.1
CCN1C(C(=O)c2ccccc2)=C(OC(=O)COc2ccccc2)c2ccccc2S1(=O)=O | . | . | . | ? | 16.4µM* | .
COC(=O)C1=CN(c2ccc3c(c2)OCO3)C(N)=C(C#N)C1c1cccc(F)c1 (stereo not given) | . | . | . | 1.3µM* | 0.651µM* | 32.8
CN1OC[C@@H]2CN[C@H](c3cccc(N4CCOCC4)c3)C[C@@H]21 | . | . | . | -3.2% | 4.8% | -7.3
COc1ccc(C)cc1NC(=O)C(Sc1nnc(Nc2cc(C)ccc2OC)s1)c1ccccc1 (stereo not given) | -6.5% | ? | -18.5% | ? | ? | -4.2
COc1ccc(S(=O)(=O)N2CCOCC2)cc1NC(=O)/C=C/c1ccccc1 | . | -21.0% | . | -21.8% | -18.7% | -51.5*
CC1=C(/C=C/C(C)=C/C=C/C(C)=C/C=C/C=C(C)/C=C/C=C(C)/C=C/C(=O)[C@]2(C)CC(O)CC2(C)C)C(C)(C)CC(O)C1 (stereo not given in full) | -8.5% | . | -13.2% | 19.6% | 9.1% | .
